SMILES strings stand for the structures.

What is called Inhibition is the percentage by which the read-out fell short of the control. Read a low Inhibition as a response near the control.

For this test, the system named is HepG2. Description: GSK_TCMDC: Percent inhibition of human HepG2 cell line. Test compounds present at 10uM. The format is functional.
As for `COCCOc1cc(C)c(C2CCN(CCCCNC(=O)c3ccc(NC(=O)c4ccc(Cl)cc4)cc3)CC2)cc1C`, the Inhibition turned out to be 15%. Under `NCC1CCCN1Cc1ccc(-c2cccc(-c3nc4cc(C(F)(F)F)ccc4[nH]3)c2)cc1.O=C(O)C(F)(F)F` (centres undefined) stands 24%; under `Cc1ccc(-c2csc(C)n2)c(C)c1`, 12%; under `CC(CCNc1c2ccccc2nc2ccccc12)N1CCN(C)CC1.Cl` (centres undefined), 25%. Regarding `CC(C)(C)c1nn(-c2ccccc2)c2[nH]c(=O)c(CNCc3ccc4c(c3)OCO4)cc12`, the Inhibition was determined as 1%.

In turn, `CCC(=O)Nc1cc(=O)[nH]c2nc(-c3ccc(Cl)cc3)nn12` had an Inhibition of 3%.

`Cc1cc(N(C)C)nc(Nc2ccc(NC(=O)c3cccc(F)c3)cc2)n1`: the Inhibition was determined as 0%. In turn, `FC(F)(F)c1ccc2[nH]ccc(=NN=Cc3cccc(Cl)c3)c2c1` gave an Inhibition of 0%.

For the compound `Cc1ccc(C)c(S(=O)(=O)Nc2ccc(Br)cc2C(=O)Nc2cccc(C(F)(F)F)c2)c1`, the Inhibition was 56%. The compound `CC(=O)N(C)c1cccc(C(=O)Nc2ccc(-c3cccc(-c4nc5cccc(C)c5[nH]4)c3)cc2)c1` showed an Inhibition of 86%. For `O=C(O)C(F)(F)F.OCCN1CCN(Cc2ccc(-c3ccc(-c4nc5cc(C(F)(F)F)ccc5[nH]4)s3)cc2)CC1`, the Inhibition worked out at 65%. Under `Clc1ccc(CNc2ccnc(NCCc3coc4ccccc34)n2)c(Cl)c1` stands 26%; under `Cc1ccc(C)c2sc(N(CCCn3ccnc3)C(=O)c3ccco3)nc12.Cl`, 28%. `Oc1c(Cl)cc(Nc2nccc(Nc3ccc(Oc4ccccc4)cc3)n2)cc1Cl` came in with an Inhibition of 8%.

`CCCCN1CCN(Cc2cccc(NC(=O)c3ccc(Cl)c(Cl)c3)c2)CC1.O=C(O)C(F)(F)F` showed an Inhibition of 21%. For `CC(C)C[C@H](NC(=O)c1cc2ccccc2s1)C(=O)N[C@H]1CCN(Cc2ccc(I)c(OC3CCN(C)C3)c2)C1.O=C(O)C(F)(F)F` (some centres undefined), the Inhibition amounted to 99%.

For `Cc1noc(C)c1-c1cccc(CNCc2ccc(-c3ccc(-c4nc5ccccc5[nH]4)s3)cc2)c1.O=C(O)C(F)(F)F`, the Inhibition is 41%. Under `Cn1cnc(CCNC(=O)c2ccc(-c3ccc(-c4nc5cc(C(F)(F)F)ccc5[nH]4)s3)cc2)c1` stands 75%; under `COc1ccc(NC(=O)[C@H](CC(C)C)Nc2cc(C)nc(NCCOc3ccccc3)n2)cc1.O=C(O)C(F)(F)F`, 0%. Compound `Cc1ccc(Nc2nc(C)cc(N3CCN(CCc4ccccc4)CC3)n2)cc1` showed an Inhibition of 6%. Under `Cc1cc(-c2ccc(CNCCc3cccs3)cc2)ccc1S(=O)(=O)NCc1ccccc1.O=C(O)C(F)(F)F` stands 28%. Turning to `O=C(Nc1cccc(-c2cccc(-c3nc4cc(F)ccc4[nH]3)c2)c1)c1csnn1`, the Inhibition was 23%. For `CN1CCN(c2cc(-c3cccnc3)nc(-c3ccncc3)n2)CC1`, the Inhibition is listed as 11%. For the compound `Cc1nc(N)nc(N)c1OCc1ccc(Cl)c(Cl)c1.Cl`, the Inhibition stood at 14%. `Cc1cc(NC2CCN(CC3CCCCC3)C2)nc(Nc2ccc(Cl)cc2)n1` (centres undefined) returned an Inhibition of 26%. Under `CC(CN1CCN(C)CC1)C(=O)Nc1ccc(-c2ccc(-c3nc4cc(F)ccc4[nH]3)cc2)cc1` (centres undefined) stands 19%.

`N#Cc1cccc(Nc2cc(C(F)(F)F)nc(Nc3ccccc3)n2)c1.O=C(O)C(F)(F)F` had an Inhibition of 7%. Under `O=C(Nc1cccc(-c2cccc(-c3nc4cc(C(F)(F)F)ccc4[nH]3)c2)c1)c1cccnc1Cl` stands 56%; under `COc1cc2nc(NCC3CCCO3)n3nc(-c4ccccc4)nc3c2cc1OC` (centres undefined), 0%. Turning to `CC1(C)CCCN(c2ncc(-c3cccc(CNCc4ccccc4O)c3)cn2)C1`, the Inhibition is on record as 35%. On to `O=C(Nc1ccc(N2CCC(Nc3ccccn3)CC2)cc1)c1cnc(Cl)c(Cl)c1.O=C(O)C(F)(F)F`, for which the Inhibition amounted to 46%. Under `O=C(Nc1cccc(CN2CCCN(Cc3ccc4c(c3)OCO4)CC2)c1)c1ccc(Cl)c(Cl)c1.O=C(O)C(F)(F)F` stands 34%. The compound `CC(C)CNCc1ccc(-c2cccc(CN(CCN(C)C)C(=O)CCC3CCCC3)c2)cc1.O=C(O)C(F)(F)F` yielded an Inhibition of 56%.

`CC1(CCCCN2CCC(Oc3ccc(F)cc3F)CC2)C(=O)Nc2ccccc21.Cl` (centres undefined) yielded an Inhibition of 6%. As to `O=C(Nc1cc(F)cc(F)c1)NC1CCN(CCCCCNC(=O)C2CC2c2ccc(Cl)c(Cl)c2)CC1` (centres undefined), the Inhibition came to 49%.

The compound `NC(=O)COc1c(C2CCN(CCN3CCC(CNC(=O)c4ccc(-c5ccc(C(F)(F)F)cc5)cc4)CC3)CC2)ccc2c1CCCC2` came in with an Inhibition of 32%.

In turn, `Nc1cc(-c2cc3c(OCc4ccccc4)cccc3[nH]2)ccn1` showed an Inhibition of 23%. As for `CC(C)C[C@@H](/C=N/N1CCOC1=O)NC(=O)[C@H](CC(C)C)NC(=O)c1ccc(OCCN2CCOCC2)cc1`, the Inhibition is 5%. Under `COc1ccc2nccc([C@@H](O)CN3CCC(NC(=O)/C=C/c4ccc5cc(C)[nH]c5c4)CC3)c2c1` stands 7%.

The record behind these values is ChEMBL document CHEMBL1157539, “Thousands of chemical starting points for antimalarial lead identification” (Nature, 2010).
